PubChem BioAssay (NCATS)
Records with an inconclusive call do not appear. A call without a number means that no potency is given here. The source made the active and inactive calls. Calls come from the whole dose curve; as a rule, active = well fitted inhibition curve with a large enough effect; inconclusive = small, poorly fitted or top-dose-only effect; inactive = flat fitted curve, though single readings scatter.

system: PAD; assay: qHTS profiling for inhibitors of Plasmodium falciparum proliferation (AID 504749); note: nearly all actives have a fitted effect of over 60% in size; conditions: P. falciparum in erythrocytes, SYBR Green DNA, 72 h; series mostly up to 28.7 µM
Outline: (§1)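 Parasite proliferation within erythrocytes, 72 h exposure. Endpoint: SYBR Green I fluorescence after overnight lysis at room temperature. Controls: 0.29 uM artemisinin, DMSO.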
Potency is the fitted concentration of half-maximal effect.

SMILES | Potency
COc1ccc(OC)c(C(O)C(C)N)c1 (centres undefined) | inactive
CCON=O | inactive
CCCCCl | inactive
COC([CH2][Hg])CNC(=O)c1ccccc1OCC(=O)O (centres undefined) | inactive
CC(C)(O)C1C2OC(=O)C1C1(O)CC3OC34C(=O)OC2C14C (centres undefined) | inactive
C[CH2][Hg][S]c1ccccc1C(=O)O | 2.82 µM (active)
O=C1C2CC=CCC2C(=O)N1SC(Cl)(Cl)Cl (centres undefined) | inactive
N#CN | inactive
O=C1CCCCC1CN1CCCCC1 (centres undefined) | inactive
CN1C2CCC1CC(OC(c1ccccc1)c1ccc(Cl)cc1)C2 (centres undefined) | 12.6 µM (active)
COC1=CC=C2[C@H]3Cc4ccc(OC)c5c4[C@@]2(CCN3C)[C@H]1O5 | inactive
S=C=S | inactive
O=[N+]([O-])C(Br)(CO)CO | inactive
COc1ccc2c3c1O[C@H]1C(=O)CC[C@H]4[C@@H](C2)N(C)CC[C@]314 | inactive
CC(=O)O[C@H]1CC[C@H]2[C@@H]3CCC4=CC(=O)CCC4=C3C=C[C@]12C | inactive
CCCCCCCCOC(=O)c1ccccc1C(=O)OCCCCCCCC | inactive
O=C1CCO1 | inactive
O=C(CS(=O)C(c1ccccc1)c1ccccc1)NO (centres undefined) | inactive
C=CCN1CC[C@]23c4c5ccc(O)c4O[C@H]2[C@@H](O)C=C[C@H]3[C@H]1C5 | inactive

SMILES | Potency
O=c1[nH]cc(N(CCCl)CCCl)c(=O)[nH]1 | inactive
C/C(=C\c1csc(C)n1)[C@@H]1C[C@@H]2O[C@]2(C)CCC[C@H](C)[C@H](O)[C@@H](C)C(=O)C(C)(C)[C@@H](O)CC(=O)O1 | 0.0035 µM (active)
CCC(N)Cc1c[nH]c2ccccc12 (centres undefined) | inactive
C#CC(C)(O)CC (centres undefined) | inactive
CCCCNCC(O)c1ccc(O)cc1 (centres undefined) | inactive
O[C@H]1[C@H]2[C@H](O)CCCN2C[C@H]1O | inactive
C=CCN1CCC23c4c5ccc(O)c4O[C@H]2C(=O)CC[C@@]3(O)C1C5 (some centres undefined) | inactive
CC(=O)OO | inactive
CCCC(=O)OC(C(Cl)(Cl)Cl)P(=O)(OC)OC (centres undefined) | inactive
[N-]=[N+]=CC(=O)OCC(N)C(=O)O (centres undefined) | inactive
CC(C)CCON=O | inactive
CC(C)(C)c1cc(O)ccc1O | 11.2 µM (active)
COCC(C)N(C(=O)CCl)c1c(C)csc1C (centres undefined) | inactive
C[N+]1(C)CCCCC1COC(=O)C(O)(c1ccccc1)c1ccccc1 (centres undefined) | inactive
CCC1(c2ccccc2)C(=O)NC(=O)NC1=O | inactive
C[N+]1(C)C2CCC1CC(OC(=O)c1c[nH]c3ccccc13)C2 (centres undefined) | inactive
O=S(=O)(O)c1cc(O)ccc1O | inactive
FC(F)OC(F)(F)C(F)Cl (centres undefined) | inactive
c1ccc2sc(SNC3CCCCC3)nc2c1 | inactive

system: PC15; assay: as above; conditions: P. falciparum in erythrocytes, SYBR Green DNA, 72 h; series mostly up to 28.7 µM
Outline: as §1

SMILES | Potency
COc1ccc(OC)c(C(O)C(C)N)c1 (centres undefined) | inactive
CCON=O | inactive
CCCCCl | inactive
COC([CH2][Hg])CNC(=O)c1ccccc1OCC(=O)O (centres undefined) | inactive
CC(C)(O)C1C2OC(=O)C1C1(O)CC3OC34C(=O)OC2C14C (centres undefined) | inactive
C[CH2][Hg][S]c1ccccc1C(=O)O | 4.47 µM (active)
O=C1C2CC=CCC2C(=O)N1SC(Cl)(Cl)Cl (centres undefined) | inactive
N#CN | inactive
O=C1CCCCC1CN1CCCCC1 (centres undefined) | inactive
CN1C2CCC1CC(OC(c1ccccc1)c1ccc(Cl)cc1)C2 (centres undefined) | 3.98 µM (active)
COC1=CC=C2[C@H]3Cc4ccc(OC)c5c4[C@@]2(CCN3C)[C@H]1O5 | inactive
S=C=S | inactive
O=[N+]([O-])C(Br)(CO)CO | inactive
COc1ccc2c3c1O[C@H]1C(=O)CC[C@H]4[C@@H](C2)N(C)CC[C@]314 | inactive
CC(=O)O[C@H]1CC[C@H]2[C@@H]3CCC4=CC(=O)CCC4=C3C=C[C@]12C | inactive
CCCCCCCCOC(=O)c1ccccc1C(=O)OCCCCCCCC | inactive
O=C(CS(=O)C(c1ccccc1)c1ccccc1)NO (centres undefined) | inactive
C=CCN1CC[C@]23c4c5ccc(O)c4O[C@H]2[C@@H](O)C=C[C@H]3[C@H]1C5 | inactive

SMILES | Potency
O=c1[nH]cc(N(CCCl)CCCl)c(=O)[nH]1 | inactive
CCC(N)Cc1c[nH]c2ccccc12 (centres undefined) | inactive
C#CC(C)(O)CC (centres undefined) | inactive
CCCCNCC(O)c1ccc(O)cc1 (centres undefined) | inactive
O[C@H]1[C@H]2[C@H](O)CCCN2C[C@H]1O | inactive
C=CCN1CCC23c4c5ccc(O)c4O[C@H]2C(=O)CC[C@@]3(O)C1C5 (some centres undefined) | inactive
CC(=O)OO | inactive
[N-]=[N+]=CC(=O)OCC(N)C(=O)O (centres undefined) | inactive
CC(C)CCON=O | inactive
CC(C)(C)c1cc(O)ccc1O | 11.2 µM (active)
COCC(C)N(C(=O)CCl)c1c(C)csc1C (centres undefined) | inactive
C[N+]1(C)CCCCC1COC(=O)C(O)(c1ccccc1)c1ccccc1 (centres undefined) | inactive
CCC1(c2ccccc2)C(=O)NC(=O)NC1=O | inactive
C[N+]1(C)C2CCC1CC(OC(=O)c1c[nH]c3ccccc13)C2 (centres undefined) | inactive
O=S(=O)(O)c1cc(O)ccc1O | inactive
FC(F)OC(F)(F)C(F)Cl (centres undefined) | inactive
CNC1(c2ccccc2Cl)CCCCC1=O (centres undefined) | inactive
c1ccc2sc(SNC3CCCCC3)nc2c1 | inactive
